A number with no mark means an inactive call. The source made the active and inactive calls. Rule as the data show it: active = inhibition above about 65%; inactive = the rest.

The experiment deals with Fam108b. The experiment in a line: Fam108b inhibitors and proteome off-target selectivity – biochemical, gel-based ABPP, recombinant soluble Fam108b, HTS hits, complex proteome, late-stage follow-up (AID 588651).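 Also: Fam108b spiked into mouse brain membrane proteome.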 The conditions noted are these: FP-rhodamine labeling in proteome, at 20 µM, stronger effect = higher value.

Usually inhibition stands for the drop in the measured response relative to a control, in per cent. For the compound `Cc1ccc(S(=O)(=O)/N=C2\C=C(Nc3cccc(C(=O)O)c3)C(=O)c3ccccc32)cc1`, the inhibition was 0%.
The result for `O=C(Nc1ccc(-c2csc(Nc3ccc(Cl)cc3)n2)cc1)c1cccc(C(F)(F)F)c1` reads 95% (active); that for `COc1cc2c(cc1NC(=O)Nc1ccccc1)oc1ccccc12`, 0%; that for `CCNc1ccc2noc3c2c1C(=O)c1ccccc1-3`, 0%.
With `Cc1cc(C(C#N)c2ccc(Cl)cc2)c(Cl)cc1NC(=O)c1cc(I)cc(I)c1O` (centres undefined) the figure was 50%.
With `CN(c1ccccc1)S(=O)(=O)c1ccc(NC(=O)c2ccc(-c3ccccc3)cc2)cc1`, the inhibition is 40%.
With `Cc1ccnc(N=Cc2nc(-c3ccccc3Br)oc2O)c1` the figure was 7%; with `O=c1ccc2cc3c([nH]c4ccc(Br)cc43)oc-2c1O`, 10%; with `Oc1cccc2cc3cccc(O)c3c(O)c12`, 85% (active).
`COc1ccc2oc(=O)c(-c3csc(Nc4cccc(O)c4)n3)cc2c1`: the inhibition is 0%.
The result for `O=C1c2ccccc2-c2onc3ccc(NCCCn4ccnc4)c1c23` reads 0%; that for `Nc1ccc2nc(-c3cccc(-c4nc5ccc(N)cc5[nH]4)c3)[nH]c2c1`, 30%; that for `O=[N+]([O-])c1ccc(NN=Cc2c[nH]c3ccccc23)c(S(=O)(=O)Nc2ccc(Cl)cc2)c1`, 0%.
With `COc1ccc(-c2csc3nc(-c4ccccc4OC)oc(=O)c23)cc1` the figure was 80% (active); with `Cc1ccc(S(=O)(=O)N=C2C=C(Sc3ncn[nH]3)C(=O)c3ccccc32)cc1`, 90% (active); with `CCOc1cc(/C=C2\C(=O)N(c3nc(-c4ccc(Br)cc4)cs3)N=C2c2ccccc2)ccc1O`, 70% (active).
The result for `Cn1c(O)c(C=NNC(=O)c2cc3ccccc3cc2O)c2ccccc21` reads 35%.
For the compound `CCN(c1ccccc1)S(=O)(=O)c1ccc(NC(=O)c2nc(S(C)(=O)=O)ncc2Cl)cc1`, the inhibition is 0%.
With `O=C(Nc1ccc2[nH]c(=S)sc2c1)Nc1ccccc1F`, the inhibition is 20%.
For `O=C(O)CCCNc1cc(N2CCN(C(=O)c3ccco3)CC2)c2noc3c2c1C(=O)c1ccccc1-3`, the inhibition is 40%.
In the case of `O=C1NC(=S)/C(=C\c2ccc(-c3ccccc3Cl)o2)S1`, the inhibition is 0%.
As for `COc1cc2c(cc1NC(=S)Nc1cccc(C(F)(F)F)c1)oc1ccccc12`, the inhibition was 20%.
Turning to `O=C(Nc1ccc(N2CCCC2)c(S(=O)(=O)Nc2cccc(C(F)(F)F)c2)c1)c1cccs1`, the inhibition is 85% (active).
The result for `Cc1ccc(-n2c(O)c(/C=N/Nc3ccc(S(=O)(=O)N4CCOCC4)cc3[N+](=O)[O-])c3ccccc3c2=O)c(C)c1` reads 40%.
The result for `Oc1ccccc1-c1nc2c3ccccc3c3ccccc3c2[nH]1` reads 0%; that for `N=c1oc2cc(O)ccc2cc1C(=O)Nc1ccc(Br)cc1`, 0%.
Turning to `CCn1nc([N+](=O)[O-])c(C(C#N)c2nc3cc(C(F)(F)F)ccc3s2)c(Cl)c1=O` (centres undefined), the inhibition was 0%.
With `O=C(Nc1cccc(C(F)(F)F)c1)Nc1ccc(N2CCCC2)c(S(=O)(=O)Nc2ccccc2Cl)c1` the figure was 98% (active); with `CCc1cc(C(Cc2ccc3ccccc3n2)=NO)c(O)cc1O`, 0%.
Take `Brc1csc(C=NNc2nc3ccccc3s2)c1`: the inhibition is 0%.
Take `O=c1oc(-c2ccccc2Cl)nc2ccsc12`: the inhibition was 95% (active).
Turning to `Clc1ccccc1C(c1ccccc1)(c1ccccc1)n1ccnc1`, the inhibition was 0%.
On to `Cc1cc(C)nc(SCc2ccc(C(=O)NN=Cc3cccc(O)c3O)cc2)n1`, for which the inhibition is 30%.
As to `CCc1ccc(S(=O)(=O)N=C2C=C(Sc3ncn[nH]3)C(=O)c3ccccc32)cc1`, the inhibition was 60%.

For the origin of these results see PubChem BioAssay AID588651 (The Scripps Research Institute Molecular Screening Center, 2011).
